According to PubChem BioAssay (NCI):
This is part of a sample that, as a whole, favours compounds with a hit. Of some 83,000 tested, about 20% had one in any assay.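 Assay: single dose, 48 h. Readout: percent growth (0 = no net growth; negative = cell death). Active: <10.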 Values without a mark were called inactive. The source made the active and inactive calls.

Legend:
Test in all cases: NCI-60 one-dose screen, 48 h (100 = growth as untreated, 0 = no growth, -100 = all killed)
Settings in all cases: 10 µM unless noted
SK-MEL-2 melanoma = system: SK-MEL-2 melanoma
EKVX NSCLC = system: EKVX NSCLC
SN12C renal = system: SN12C renal
UO-31 renal = system: UO-31 renal
TK-10 renal = system: TK-10 renal
CAKI-1 renal = system: CAKI-1 renal
A498 renal = system: A498 renal
CCRF-CEM leukemia = system: CCRF-CEM leukemia
MOLT-4 leukemia = system: MOLT-4 leukemia
ACHN renal = system: ACHN renal

SMILES | growth (SK-MEL-2 melanoma) | growth (EKVX NSCLC) | growth (SN12C renal) | growth (UO-31 renal) | growth (TK-10 renal) | growth (CAKI-1 renal) | growth (A498 renal) | growth (CCRF-CEM leukemia) | growth (MOLT-4 leukemia) | growth (ACHN renal) [%]
Cc1c(C(=O)NCCCc2ccccc2)sc2ncc(-c3ccc(Br)cc3)n12 | 115% | 106% | 98.7% | 92% | 135% | 101% | 110% | 96.8% | 99.8% | –
NCCCNc1nc2ccccc2c2c(=O)c3cc(F)cc(F)c3sc12 | 111% | 96.8% | 80.8% | -95% (active) | 87.1% | 61.1% | 43.5% | -6.51% (active) | 60.7% | –
c1ccc(OCc2nnc(-c3ccc(Oc4ccccc4)cc3)o2)cc1 | 91.4% | 96.6% | 99% | 81.7% | 103% | 97.1% | 111% | 96.7% | 87.6% | 92.9
Cc1onc2c(-c3ccccc3)n[nH]c(=O)c12 | 135% | 62.8% | 101% | 106% | 78.9% | 74.1% | 90.2% | 106% | 76% | –
CCCSc1nc2ccc(C)cc2cc1/C=[N+](\[O-])c1ccccc1 | 68.8% | 80.6% | 26.1% | 44.7% | 89.5% | 70.5% | 74.6% | 11.2% | 27.2% | –
C/C(=C(/c1ccccc1)c1ccc(N2C(=O)c3cccc4c(N5CCN(C)CC5)ccc(c34)C2=O)cc1)c1ccccc1 | 116% | 62.4% | 77.2% | 66.9% | 114% | 86.7% | 86.3% | 58% | 54.3% | –
CC(=O)N1N=C(c2ccc(Nc3nc(Nc4ccc(F)cc4)nc(Nc4ccc(Cl)cc4)n3)cc2)CC1c1ccc(Cl)cc1 (configuration not stated) | 109% | 87.3% | 107% | 56.8% | 110% | 83% | 88.9% | 110% | 98.2% | –
CC(=O)c1ccc(Nc2nc(C(C)=O)c(C)s2)cc1 | 105% | 93.2% | 103% | 92.1% | 112% | 88.2% | -17.9% (active) | 90.9% | 100% | –
C(=N/Nc1ncnc2nc[nH]c12)/c1ccccn1 | 71.5% | 24.9% | 36.6% | 3.16% (active) | 56.1% | -25.4% (active) | 55% | 23.7% | 22.2% | –
N#Cc1ccc(NC(=O)c2sc3nc4c(cc3c2N)C(=O)CCC4)cc1 | 83% | 93.6% | 98.3% | 104% | 65.9% | 93.3% | 79.6% | 99.8% | 115% | –
Cc1[nH]c(C(=O)Nc2ccc(C(=O)N3CCNCC3)cc2OC(C)C)c(Cl)c1Cl | 106% | 82.8% | 80.1% | 47.9% | 79.2% | 48.8% | 64.4% | 27.7% | 54.1% | –
Cc1ccc(-c2nc(N3CCN(CC(=O)Nc4ccc(Cl)cc4)CC3)c3ccccc3n2)cc1 | 103% | 85.4% | 90.4% | 64.1% | 104% | 85.2% | 51.4% | 88.9% | 62.1% | 98.3
COc1ccc(S(=O)(=O)n2c3ccccc3n3ncc(-c4nnc(C)o4)c23)cc1 | 67% | 31.7% | 38.3% | 44.8% | 76.1% | 32.1% | -8.11% (active) | 11.7% | 24.1% | –
Oc1ccc(Cl)cc1Cc1cc(Cl)cc(Cl)c1O | 37.4% | 35.6% | 20.4% | 44.8% | 79.5% | 49.6% | 85.9% | 19.5% | 19.2% | 27.9
O=C(Nc1ccc(-c2nc(-c3cccc(OCCN4CCOCC4)c3)c(-c3ccnc(Br)c3)[nH]2)cc1)c1ccccc1 | 25.3% | 32.3% | 45.9% | -51.9% (active) | 48.6% | -6.68% (active) | -70.5% (active) | 15.1% | 1.62% (active) | –
CC1=C(SCCC(=O)OC(C[Se]C2=C(C)C(=O)c3ccccc3C2=O)C(=O)NC(C)(C)C)C(=O)c2ccccc2C1=O (configuration not stated) | 2.5% (active) | -71.2% (active) | -64.4% (active) | -41.2% (active) | -94.3% (active) | -56.4% (active) | -40.6% (active) | -23% (active) | 13.1% | –
